# Results reported in PubChem BioAssay (Tox21).
# Results filed as inconclusive are left out. A number with no mark means an inactive call. The source made the active and inactive calls. The call rests on the fitted dose curve; in most records, active means well fitted inhibition curve with a large enough effect in the repeat runs; inconclusive means weak or mixed curves; inactive means flat fitted curve, though single readings scatter.
# Test: qHTS assay to identify small molecule HDAC inhibitors (AID 1259364); further: nearly all actives have a fitted effect of over 45% in size; on activity change, negative = inhibition: top concentration of the series differs between compounds
# Conditions: HCT-116 HDAC-Glo I/II luminescence, 2 h; series mostly up to 92.4 µM; activity change, negative = inhibition: at the top concentration
# Description: U.S. Tox21 Program National Center for Advancing Translational Sciences [NCATS] NIH Chemical Genomics Center [NCGC] U.S. Environmental Protection Agency [EPA] National Institutes of Environmental Health Sciences [NIEHS] National Toxicology Program [NTP] U.S. Food and Drug Administration [FDA] Tox21 Assay Overview: Histone deacetylases (HDACs) are a group of epigenetic enzymes that regulate gene expression by histone deacetylation. HDACs are capable of introducing epigenetic modifications and such aberrations contribute to the onset and progression of several human diseases, thus making HDACs a popular therapeutic target. For identifying endogenous class I/II HDAC inhibitors a homogenous, luminogenic HDAC I/II cell based assay was used to measure the relative activity of class I and II HDACs from cells. Wild type HCT-116 cells were used to screen Tox21 libraries for identifying class I/II HDAC inhibitors.
# Tox21 Assay Protocol Summary: HCT-116 cells were dispensed at 1,500 per well in 5uL of culture medium into white solid bottom 1536-well plates (Greiner Bio-One, Monroe, NC) using a Multidrop Combi (Thermo Scientific, Waltham, MA) dispenser. The assay plates were incubated at 37 C and 5% CO2 for an overnight, and then 23nL of compounds dissolved in DMSO and positive control were transferred using a Pintool station (Wako, San Diego, CA). The assay plates were incubated at 37C and 5% CO2 for 2hr. After compound treatment, 4uL of HDAC-Glo reagent (Promega Corporation, Madison, WI) was added to each well of the assay plates using Flying Reagent Dispenser (FRD, Aurora Discovery, San Diego, CA) and incubated the assay plates at room temperature for 30min. The luminescence signal was quantified using a ViewLux plate reader (Perkin Elmer, Shelton, CT).
# On the % scale 0 is the no-effect control and ±100 the full control effect; potency means the concentration at half of the fitted maximal effect.
SMILES,"activity change, negative = inhibition",Potency
CN(C)C/C=C(/c1ccc(Br)cc1)c1cccnc1,-1.99% [at 42.5 µM],–
O=c1[nH]cnc2ccccc12,2.72%,–
NCCCOCCOCCOCCCN,0.0837%,–
CC(=O)N(CC(=O)N(C)C)c1ccccc1,19.8% [at 42.5 µM],–
CCCCCCCCCCCCC(=O)O,-4.27%,–
O=[N+]([O-])c1cccc(Cl)c1Cl,-4.56%,–
CN(C)CC[C@@H](c1ccc(Br)cc1)c1ccccn1,-1.44% [at 42.5 µM],–
CC(=O)Nc1ccc(/C=N/NC(N)=S)cc1,-13.6% [at 42.5 µM],–
CN(C(=O)CCCOc1ccc2[nH]c(=O)ccc2c1)C1CCCCC1,6.25% [at 42.5 µM],–
CC(C)(C)c1ccc(S)cc1,1.71%,–
CC(=O)SCc1ccco1,-8.41%,–
O=C(O)C(c1ccc(Cl)cc1)c1ccc(Cl)cc1,-1.38%,–
CC(C)(C)C1CCCCC1O (stereo not given),3.02%,–
O=C(NN1CCCC1)NS(=O)(=O)c1ccc(Cl)cc1,3.93% [at 42.5 µM],–
C=C(C)C(=O)OCCN(C)C,1.61%,–
O=C(O)c1cn(C2CC2)c2cc(Cl)c(F)cc2c1=O,2.07% [at 42.5 µM],–
CC(O)C1CCCCC1 (stereo not given),1.68%,–
C[Si](C)O[Si](C)(C)O[Si](C)(C)O[Si](C)C,2.86%,–
CC(=O)/C(C)=C/C1C(C)=CCCC1(C)C (stereo not given),2.8%,–
Nc1nc(N)c2nc(CNc3ccc(C(=O)N[C@@H](CCC(=O)O)C(=O)O)cc3)cnc2n1,2.71%,–

SMILES,"activity change, negative = inhibition",Potency
CCCC[C@H]1CN(CC2CCOCC2)C(=O)OC12CCN(C1(C)CCN(C(=O)c3c(C)ncnc3C)CC1)CC2,-5%,–
ClC(Cl)(Cl)c1ccc(C(Cl)(Cl)Cl)cc1,-2.05%,–
C1=Cc2ccccc2C1,-5.29%,–
CC(C)CC=O,3.98%,–
CN1CCC(=C2c3ccccc3C=Cc3ccccc32)CC1,-1.34% [at 42.5 µM],–
Cc1cc(CC(=O)O)c(C)n1-c1ccc(Cl)cc1,-2.17% [at 42.5 µM],–
CC[C@H](C)[C@@H](C(=O)O)n1sc2ccccc2c1=O,0.851%,–
O=S1(=O)c2cccc3cccc(c23)N1CCCN1CCN(c2ccc(F)cc2)CC1,-4.97% [at 42.5 µM],–
C[C@@H](C1=C(CCN(C)C)Cc2ccccc21)c1ccccn1,-0.383% [at 42.5 µM],–
O=C(Cl)c1c(Cl)cccc1Cl,0.519%,–
CCN(CC)CCNC(C(=O)OCCC(C)C)c1ccccc1 (stereo not given),6.4% [at 42.5 µM],–
COc1ccc([C@@H]2Sc3ccccc3N(CCN(C)C)C(=O)[C@@H]2OC(C)=O)cc1,20.7% [at 42.5 µM],–
CN1CCN(C2=Nc3ccccc3Sc3ccc(Cl)cc32)CC1,0.939% [at 42.5 µM],–
C=C(C)C(=O)OCCOc1ccccc1,–,27.3 µM (active)
O=C(C(=O)c1ccc(Br)cc1)c1ccc(Br)cc1,4.75% [at 19 µM],–
CNS(=O)(=O)Cc1ccc2[nH]cc(CCN(C)C)c2c1,-1.13% [at 42.5 µM],–
COc1ccc2[nH]c(S(=O)Cc3ncc(C)c(OC)c3C)nc2n1 (stereo not given),15% [at 42.5 µM],–
FC(F)(F)C(F)(F)C(F)(F)C(F)(F)C(F)(F)C(F)(F)CCI,0.173% [at 42.5 µM],–
CC(=O)c1ccc2c(c1)[C@H](NC(=O)c1ccc(F)cc1)[C@@H](O)C(C)(C)O2,-7.14%,–
O=c1c2ccccc2nnn1CCl,-11.6%,–
